In PubChem BioAssay:
Activity calls are given as the source filed them. The rule behind the calls is not given here.

What follows are compounds tested against Pantothenate synthetase (Mycobacterium tuberculosis (strain ATCC 25618 / H37Rv)) (UniProt P9WIL5) (assay: Coupled enzyme confirmation of inhibitors against recombinant Mtb PanC (AID 375;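 note: 0% = full reaction with vehicle and 100% = no enzyme background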)). Conditions: coupled enzyme assay; at 10 µM, hits give high values.
Chain of Pantothenate synthetase (Mycobacterium tuberculosis (strain ATCC 25618 / H37Rv)) (P9WIL5 whole entry, looked up): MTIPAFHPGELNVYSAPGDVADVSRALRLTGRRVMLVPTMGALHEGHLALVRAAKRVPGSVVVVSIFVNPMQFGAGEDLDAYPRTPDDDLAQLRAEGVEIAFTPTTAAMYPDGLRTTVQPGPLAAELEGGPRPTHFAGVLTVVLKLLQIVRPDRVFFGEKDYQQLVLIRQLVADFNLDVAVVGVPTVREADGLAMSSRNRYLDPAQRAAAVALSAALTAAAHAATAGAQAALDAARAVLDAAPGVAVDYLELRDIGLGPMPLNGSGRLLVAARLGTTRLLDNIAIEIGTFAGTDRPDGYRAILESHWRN

Compound	inhibition
C=CCn1c(C)cc(C(=O)CSc2nc3ccccc3o2)c1C	9% (inactive)
c1cn(CC2(Cn3ccnc3)COC2)cn1	1% (inactive)
CC(C(=O)N1CCc2ccccc21)N1CCc2ccccc2C1 (stereo unspecified)	3% (inactive)
Cc1ccc(S(=O)(=O)N2CCN(C(=O)N3CCOCC3)C2c2ccc(N(C)C)cc2)cc1 (stereo unspecified)	0% (inactive)
O=C(Nc1ccccc1)N1CCC(c2ccccc2)C1 (stereo unspecified)	6% (inactive)
CC1(C)CC(=O)C(C=NCc2ccc3c(c2)OCO3)=C(O)C1	5% (inactive)
CC(C)(C)OC(=O)N1CCC(C(=O)N[C@H](Cc2ccccc2)C(=O)O)CC1	0% (inactive)
O=C(Cn1cnc2c(cnn2-c2ccc(F)cc2)c1=O)N1CCN(c2ccccc2)CC1	0% (inactive)
COc1cc(OC)cc(-c2nnc(Nc3nc4c(F)cccc4s3)o2)c1	12% (inactive)
COc1ccc(N2C(N)=C(C#N)C(c3cccnc3)C3=C2CC(C)(C)CC3=O)cc1 (stereo unspecified)	0% (inactive)
Cc1ccc(-c2cc(C(F)(F)F)n3ncc(C(=O)O)c3n2)cc1	5% (inactive)
C=COC(=O)CSc1snc(SCC(=O)OC)c1C#N	0% (inactive)
COc1ccc2cc(CN(CCO)C(=O)c3ccccc3F)c(=O)[nH]c2c1	5% (inactive)
Cc1cc(C)nc(N2CCC(C(=O)NC3CCCCCC3)CC2)n1	1% (inactive)
CC(=O)[C@@]1(O)CC[C@H]2[C@@H]3C[C@H](C)C4=CC(=O)CC[C@]4(C)[C@H]3CC[C@@]21C	1% (inactive)
NC(=O)c1c(NC(=O)CN2CCCC2)sc2c1CCCC2	4% (inactive)
